This is a sample that favours compounds with a hit; in the whole collection about 14% have one here.
Lassa entry inh: qHTS for Inhibitors of binding or entry into cells for Lassa Virus | Lassa virus pseudotype entry inhibition, cell reporter | Potency, µM (doses to about 37.9 µM), actives largely listed as inhibitors | 1.2% of 300,000 active | AID 540256, 2011; calls by dose curve; tested in HEK293 cells; note: nearly all actives have a fitted effect of over 50% in size
HCV inhibitor: qHTS Assay for Inhibitors of Hepatitis C Virus (HCV); Huh7.5.1 HCVcc-Cre infection, luciferase reporter, 44 h; Potency, µM (titrated, usually from 41.8 µM), usual class: inhibitors; 3.4% of 340,000 active; AID 651820, 2012
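Cells (1,000/well) were plated 4 h before compound, then infected with HCVcc-Cre virus (~0.5 moi). After 44 h further culture, infection was read as luciferase luminescence following a 15 min substrate incubation at room temperature.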
Pf growth 96h: Primary qHTS for delayed death inhibitors of the malarial parasite plastid, 96 hour incubation | P. falciparum luciferase reporter growth, 96 h | Potency, µM (highest dose often 28.7 µM), most hits filed as inhibitors | 6.9% of 320,000 active | AID 504834, 2011
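Luminescence readout: decreased luciferase signal marks inhibited growth of reporter-expressing P. falciparum in infected red cells (2% hematocrit, 0.05% parasitemia final), exposed to compound two generations (96 h, 37 C, 5% CO2).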
HCMV antiviral: qHTS Assay for inhibitors of the human cytomegalovirus (HCMV) | AID 1259415, 2018 | HFF cells, HCMV-luciferase reporter, 72 h; hits give low values | 4.5% of 410,000 active | activity change, negative = inhibition, % at 57.5 µM; in the data active = activity change below about -60%; inconclusive = no clear call, values can overlap the other calls; inactive = above about -39%
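After 16 h attachment at 37C, HFF cells received test compound and HCMV-luciferase (1 PFU/cell); reporter luminescence read 72 h later, data normalized against buffer-only and known inhibitor Salinomycin.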
Pf growth 48h: Primary qHTS for delayed death inhibitors of the malarial parasite plastid, 48 hour incubation; Potency, µM (titrated, usually from 28.7 µM), most hits filed as inhibitors; P. falciparum luciferase growth in erythrocytes, 48 h; 5.9% of 310,000 active
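Cell-based growth assay: transgenic P. falciparum expressing firefly luciferase, cultured in red cells within RPMI 1640 containing 0.5% w/v Albumax, 24 mM bicarbonate and gentamycin. A drop in luciferase activity indicates inhibition.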
Marburg entry inh: qHTS for inhibitors of binding or entry into cells for Marburg Virus; Marburg virus pseudotyped entry inhibition, cell reporter; Potency, µM (series often up to 37.8 µM), usual class: inhibitors; 1.8% of 300,000 active; AID 540276, 2011; calls by dose curve; tested in HEK293 cells
Numbers stand for hits; n = inactive; u = inconclusive; x = no result shown; [ ] = remark or other dose. Unless noted, calls come from the whole dose curve; as a rule, active = well fitted inhibition curve with a large enough effect; inconclusive = small, poorly fitted or top-dose-only effect, or another doubt; inactive = no such curve, though single readings can be large or run the other way.

SMILES | Lassa entry inh | HCV inhibitor | Pf growth 96h | HCMV antiviral | Pf growth 48h | Marburg entry inh
Cn1c(=O)c2c3c(sc2n2c(SCC(N)=O)nnc12)C[C@H](C(C)(C)C)CC3 | x | x | x | x | x | n
Cc1ccccc1Oc1ccc2c(c1)[C@@H]1C[C@H]3[C@@H](C(=O)N1CC2)[C@H](C)ON3C | x | n[8.37 µM] | x | n | x | x
O=C(Nc1nc(-c2ccc3ccccc3c2)cs1)C1CCN(S(=O)(=O)c2cccs2)CC1 | u | u | u | -75 | u | n
Cc1cc(OC(=O)CCNC(=O)OC(C)(C)C)c2c3c(c(=O)oc2c1)CCC3 | n | u | 4.7µM | n | 4.7µM | n
COc1ccc(Cl)cc1NC(=O)C1CCN(S(=O)(=O)c2ccc3c(c2)CC(C)N3C(C)=O)CC1 (stereo not drawn) | n | x | x | -63 | x | x
CCC(=O)N1CCN(c2ccccc2NC(=O)COc2cc(C)ccc2C(C)C)CC1 | u | 10µM | x | n | 3.3µM | u
COc1ccc(C)cc1NC(=O)NC1CC(=O)N(c2ccc3c(c2)OCCO3)C1 (stereo not drawn) | x | x | x | n | x | x
CN=C(Nc1ccc(C)c(C)c1)SC1CC(=O)N(c2ccc(OC)cc2)C1=O (stereo not drawn) | x | n | n | n | 12µM | x
CCc1nc(C)cn1S(=O)(=O)c1ccc2c(c1)OCCO2 | u | n | x | n | x | n
Cc1ccc(NC(=O)CN2C(=O)C3(SCC(=O)N3c3cccc(Cl)c3)c3ccccc32)cc1C (stereo not drawn) | u | x | x | -65 | x | x
COc1ccc(S(=O)(=O)N2CCOCC2)cc1NC(=O)CNC(=O)c1cccs1 | x | n | n | n | u | x
Cc1onc(-c2ccc(Cl)cc2Cl)c1-c1csc(N/N=C/c2ccccc2Cl)n1 | n | n | u | n | 6.6µM | u
CCOc1cccc(C(=O)Nc2ccc3oc(Cc4ccc(Cl)cc4)nc3c2)c1 | u | u | x | -60 | x | u
CN(C)S(=O)(=O)c1ccc(N2CCCC2)c(C(=O)Nc2nc3c(ccc4ccccc43)s2)c1 | u | u | 13µM | n | u | u
CCCCOc1ccc(/C=c2\sc3ncnn3c2=O)cc1 | n | n | 1.5µM | n | n | n
CC(NC(=O)OCc1ccccc1)C(=O)OCN1C(=O)c2ccccc2C1=O (stereo not drawn) | n | n | 12µM | n | n | n
CCCc1cc(-n2ccnc2C)n2c(nc3ccccc32)c1C#N | n | n | x | u | x | n
CN(C)C(CNC(=O)c1cccc(S(=O)(=O)N2CCN(c3ccccc3)CC2)c1)c1ccccc1 (stereo not drawn) | x | 13µM | x | n | x | x
CCN(CCCNC(=O)c1cc2c(=O)[nH]c3ccc(C)cc3c2s1)c1ccc(C)cc1 | n | x | x | n | x | n
CN1Cc2cnnn2-c2ccccc2C1C#N (stereo not drawn) | x | n[8.37 µM] | x | -64 | x | x
CCOc1ccc(-n2c(=O)c3c4c(sc3n(CC(=O)Nc3cccc(C(F)(F)F)c3)c2=O)CCCCC4)cc1 | n | x | x | n | x | u
COc1ccc(C(=O)NC(=S)N(C)C2CCCCC2)cc1Br | x | n | 3.7µM | u | u | x
CC(C)NC(=O)NC(=O)COC(=O)c1ccccc1Oc1ccccc1 | u | n | n | n | x | 11µM
O=C(Nc1ccc2nc(-c3ccccc3)oc2c1)c1ccco1 | n | 10µM | n | n | u | n
CCOC(=O)c1cc2c(=O)n3cccc(C)c3nc2n(CC2CCCO2)c1=NC(C)=O (stereo not drawn) | n | u | x | n | x | n
SMILES | Lassa entry inh | HCV inhibitor | Pf growth 96h | HCMV antiviral | Pf growth 48h | Marburg entry inh
CC(=O)Oc1ccc2c(=O)oc(-c3ccccc3)nc2c1 | n | n | n | n | n | n
CO/N=C\CC(=O)Nc1ccc(Oc2ccccc2)cc1 | u | n | n | -70 | n | u
CC(=O)Oc1ccc(-c2nc3cc(Cl)ccc3c(=O)o2)cc1 | n | n | n | -78 | n | n
CCN(c1ccccc1)S(=O)(=O)c1cccc(C(=O)OCC(=O)Nc2ccc(NC(C)=O)cc2)c1 | n | n | x | n | x | n
O=C1CCC([N+](=O)[O-])C(c2ccc3c(c2)OCO3)N1 (stereo not drawn) | x | n | 10µM | n | n | x
Cc1ccc(CNC(=O)[C@H]2C[C@@H]2[C@H](NP(=O)(c2ccccc2)c2ccccc2)c2ccccc2)o1 | u | n | u | n | u | u
CCn1c(=S)sc2c(=O)n(-c3ccccc3)c(SC)nc21 | n | u | n | -61 | u | n
CC(C)CN(CC(C)C)C(=O)c1cc(S(=O)(=O)N2CCCCC2)c[nH]1 | x | n | u | u | u | x
Cc1ccc(-n2cc(CN3CCN(Cc4nccn4C)CC3)c(-c3ccc(F)cc3)n2)cc1 | x | u | u | n | 6.6µM | x
Cc1ccc(NC(=O)c2ccc(NS(=O)(=O)c3cccc4cccnc34)cc2)cc1 | u | 10µM | n | x | n | n
CCc1ccccc1N1C(=O)/C(=C/c2ccc(N3CCN(C)CC3)o2)C(=O)NC1=S | n | n | u | u | u | n
O=C(NCc1ccncc1)c1cc2ccccc2nc1Cl | n | n | n | -79 | n | n
Cc1ccccc1CNC(=O)C1CCCCN1S(=O)(=O)c1ccc(F)cc1 (stereo not drawn) | n | x | x | n | x | x
COc1ccc(Cc2nc3c4c(ncn3n2)Oc2ccc3ccccc3c2C4c2ccc(OC)c(OC)c2)cc1 (stereo not drawn) | u | u | u | n | 1.7µM | n
O=C(NNC(=O)C(c1ccccc1)c1ccccc1)c1ccccc1O | x | x | x | n | x | x
CC1CCCCC1NC(=O)CSc1nnc(-c2ccco2)n1N (stereo not drawn) | x | x | x | n | x | x
Cn1ccc2c(-c3cccc(C=O)c3)cc3c(c21)C1CCC3C1 (stereo not drawn) | x | x | x | n | x | x
FC(F)(F)c1cc(C(F)(F)F)c2ccc(N3CCN(c4ccc(Cl)cc4)CC3)nc2n1 | n | n | n | n | n | n
COc1ccc(CCN2C(=O)c3[nH]nc(-c4ccccc4O)c3C2c2ccc(OC)c(OC)c2)cc1 (stereo not drawn) | u | x | x | n | x | u
Cc1cccc(C)c1NC(=O)C1(C)CSCC(=O)N1CCCN1CCOCC1 (stereo not drawn) | x | x | x | n | x | x
C[C@]12CC[C@H]3[C@@H](CCC4=CC(=O)CC[C@@]43C)[C@@H]1CC[C@@H]2C(=O)CO | n | u | 9.3µM | n | 12µM | n
CCCCn1c(SCc2cccc([N+](=O)[O-])c2)nc2ccsc2c1=O | u | u | n | u | u | n
O=C(CNC(=O)c1ccco1)OCC(=O)c1ccc([N+](=O)[O-])cc1 | n | n | n | -64 | n | n

Screens as filed in PubChem.
